USP30 block – blocks human USP30 ubiquitin-rhodamine cleavage; Q70CQ3; purified USP30, Ub-rhodamine cleavage fluorescence; inhibition, % at 25 µM; 47,000 compounds, 5.3% hits; AID 1645860
USP17 block – human USP17-like deubiquitinase inhibition. AID 1645855. inhibition, % at 50 µM. A8MUK1. purified USP17, Ub-rhodamine cleavage fluorescence, 3 h. 47,000 compounds, 6.5% hits
USP28 inh – inhibitors of human USP28 deubiquitinase. Q96RU2. purified USP28, Ub-rhodamine cleavage fluorescence, 30 min. inhibition, % at 25 µM. 47,000 compounds, 3% hits. AID 1645857
OTUD3 block – blocks human OTUD3 ubiquitin-rhodamine cleavage. purified OTUD3, Ub-rhodamine fluorescence, 2 h. AID 1645858. 47,000 compounds, 0.7% hits. inhibition, % at 25 µM. Q5T2D3
Starred values were filed as active, the others as inactive; . = not tested or not shown. This is a sample that favours compounds with a hit; in the whole collection about 11% have one here. Rule as the data show it: active = inhibition above about 30%; inactive = the rest.

SMILES | USP30 block | USP17 block | USP28 inh | OTUD3 block
O=C(NCC1CC1)c1cnc2ccccc2n1 | 0.7 | -11.4 | 2.5 | 5.0
COc1ccc(S(=O)(=O)NCc2ccc(C(=O)N3CCN(c4ccccn4)CC3)cc2)cc1 | 11.2 | 6.3 | 3.2 | 6.0
Fc1cccc(-n2cc(-c3noc(-c4ccccn4)n3)nn2)c1 | 88.5* | 30.1* | 80.9* | 14.1
O=C(Nc1cccc(Br)c1)C(Cc1c[nH]c2ccccc12)N1CCS(=O)(=O)CC1 (stereo not drawn) | -7.0 | 0.0 | -5.5 | -19.9
Cc1ccc(C(=O)CSc2nnc(CC(=O)Nc3ccccc3F)n2C)cc1 | -0.3 | -10.3 | 1.5 | -1.9
COc1cccc(C(=O)NCCSc2ccc(Cl)cc2)c1 | 24.0 | 34.9* | 43.9* | 19.6
Cc1ccc(C(=O)N2CC[C@@H]3[C@H](C2)CN3C(=O)c2ccccc2)cc1 | 30.2* | 6.5 | 17.1 | 8.1
Fc1cccc(Cl)c1COc1cccc(-c2ccnc(-c3ccncc3)n2)c1 | 16.7 | 13.1 | -1.4 | -3.0
O=C(Nc1ccccc1)N1CCCC2(CCCN2Cc2ccccc2F)C1 (stereo not drawn) | 31.7* | 3.1 | -0.5 | 16.4
Cc1ccc2nc(N3CCc4ccccc4C3)c3nncn3c2c1 | 27.2 | 58.9* | 33.6* | 20.5
O=C(NCC1CC1)C1CCN(c2cnc(N3CCCCCC3)nc2)CC1 | . | -27.2 | . | 0.0
COc1ccc(CCNC(=O)c2noc3c2CCc2sccc2-3)cc1OC | -1.0 | 52.1* | 75.5* | -6.7
CN(C)CCCn1cnc2scc(-c3ccccc3)c2c1=O | -18.9 | -5.9 | -6.3 | -4.4
CCc1ccc(C2c3c(oc4ccccc4c3=O)C(=O)N2c2nncs2)cc1 (stereo not drawn) | 2.1 | 51.1* | -3.8 | -5.6
O=C(COc1ccccc1)Nc1ccc2c(c1)CN(C(=O)c1ccco1)CC2 | -4.9 | 7.4 | 26.2 | -5.6
CC(=O)c1ccc(NC(=O)C(C)Sc2nnc(C)n2CC2CCCO2)cc1 (stereo not drawn) | -2.5 | -8.9 | -2.0 | -1.0
O=C(O)Cc1ccc(NC(=O)C2Cc3ccccc3C(=O)O2)cc1 (stereo not drawn) | 1.8 | -5.9 | 3.3 | 2.5
O=C(Cn1cnc2cc([N+](=O)[O-])ccc2c1=O)Nc1ccc2c(c1)OCCO2 | -25.9 | -2.7 | 13.7 | -12.6
O=C(Cn1cnc(S(=O)(=O)N2CCCCC2)c1)Nc1ccc2c(c1)OCO2 | -23.2 | 35.3* | -2.5 | -13.8
CCn1cnnc1C1CCN(C(=O)c2cc(-c3ccccc3)n[nH]2)CC1 | -10.8 | -4.2 | -7.9 | -0.3
Cc1nnc(SCCn2c(N3CCC(Cc4ccccc4)CC3)nc3c2c(=O)n(C)c(=O)n3C)s1 | 7.2 | -16.5 | -5.2 | 5.7
CCOc1ccc([C@H]2[C@H](C(=O)O)CC(=O)N2Cc2ccccc2)cc1 | -2.2 | -1.0 | -11.7 | 1.2
O=C(CN1C(=O)COc2cc(S(=O)(=O)N3CCCC3)ccc21)NC1CCCCC1 | 0.7 | -6.3 | -13.1 | -7.3
CS(=O)(=O)c1cccc(N2CCN(CC3CC3)C2=O)c1 | 14.8 | 10.0 | 32.9* | 6.5
N#Cc1ccccc1OCC(=O)NCc1ccc2c(c1)OCO2 | -20.3 | -12.6 | -11.2 | -11.6
SMILES | USP30 block | USP17 block | USP28 inh | OTUD3 block
Cn1cc2cccc(NC(=O)c3ccc(F)cc3)c2n1 | -3.1 | 86.6* | 9.0 | -8.6
CN1CCN(C(=O)Cc2ccc(-n3cccn3)cc2)c2nc3ccccc3nc21 | -50.3 | -18.0 | -0.6 | 4.4
CCCCCCCCCCCC[C@@]1(C(=O)O)OC(=O)[C@@H](O)[C@@]1(O)C(=O)O | 41.4* | 16.0 | 5.1 | 8.4
COc1ccc(OC)c(C(=O)Nc2ccc3c(c2)NC(=O)C(C)O3)c1 (stereo not drawn) | -1.0 | 0.4 | 0.1 | -4.6
CCc1c(-c2ccccc2)n(CCOC)c2nc3c(c(=O)n(C)c(=O)n3C)n12 | 28.2 | -10.7 | 9.9 | 13.3
COc1ccccc1NC(=O)COc1cc(CSc2ncccn2)ncc1OC | 24.3 | 9.0 | 4.9 | 14.0
COc1ccc(CCNC(=O)Cn2c(=O)c3sccc3n(Cc3cccc([N+](=O)[O-])c3)c2=O)cc1OC | 44.5* | 16.2 | 10.6 | 29.8
CCOC(=O)c1cnc(Nc2ccccc2OC)c2ccccc12 | -93.3 | 7.9 | -25.3 | -22.9
O=C(Oc1ccc(-c2cnc3ccccc3n2)cc1)c1ccc(F)cc1 | -1.8 | 65.5* | -3.6 | -0.4
Cc1cccc(C(=O)Nc2cccc(SC(C(=O)Nc3ccc(Cl)c(C(=O)O)c3)c3ccccc3)c2)c1 (stereo not drawn) | 47.4* | 80.4* | 44.3* | 20.8
O=C(O)c1cccc(S(=O)(=O)NCc2ccc3c(c2)OCO3)c1 | 35.0* | 8.8 | 9.1 | 15.9
CSCCC(NC(=O)c1cccs1)c1nnc2ccccn12 (stereo not drawn) | -0.6 | -1.3 | -0.3 | -2.8
